# The list shows a part of the results. The hit rate among all sequences tested is not known here.
# Target: furin, P09958
# Experiment: furin cleavage Z-score vs untreated control; higher = more cleavage, active = 3.5 or more, inactive = 1 or less, 8 variable residues between constant flanks
# In short: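 Read counts from sequencing released DNA gave abundance for each bead-bound 8-mer peptide–cDNA fusion cut by purified furin over 7.5, 15 or 30 min. The cleavage Z-score compares log counts with furin-free reactions after lowess adjustment and median absolute deviation scaling.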
# 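Note: purified furin at 1:10 enzyme:substrate in 50 mM HEPES pH 7.5.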
# Sequence of furin, P09958 (P09958 whole entry): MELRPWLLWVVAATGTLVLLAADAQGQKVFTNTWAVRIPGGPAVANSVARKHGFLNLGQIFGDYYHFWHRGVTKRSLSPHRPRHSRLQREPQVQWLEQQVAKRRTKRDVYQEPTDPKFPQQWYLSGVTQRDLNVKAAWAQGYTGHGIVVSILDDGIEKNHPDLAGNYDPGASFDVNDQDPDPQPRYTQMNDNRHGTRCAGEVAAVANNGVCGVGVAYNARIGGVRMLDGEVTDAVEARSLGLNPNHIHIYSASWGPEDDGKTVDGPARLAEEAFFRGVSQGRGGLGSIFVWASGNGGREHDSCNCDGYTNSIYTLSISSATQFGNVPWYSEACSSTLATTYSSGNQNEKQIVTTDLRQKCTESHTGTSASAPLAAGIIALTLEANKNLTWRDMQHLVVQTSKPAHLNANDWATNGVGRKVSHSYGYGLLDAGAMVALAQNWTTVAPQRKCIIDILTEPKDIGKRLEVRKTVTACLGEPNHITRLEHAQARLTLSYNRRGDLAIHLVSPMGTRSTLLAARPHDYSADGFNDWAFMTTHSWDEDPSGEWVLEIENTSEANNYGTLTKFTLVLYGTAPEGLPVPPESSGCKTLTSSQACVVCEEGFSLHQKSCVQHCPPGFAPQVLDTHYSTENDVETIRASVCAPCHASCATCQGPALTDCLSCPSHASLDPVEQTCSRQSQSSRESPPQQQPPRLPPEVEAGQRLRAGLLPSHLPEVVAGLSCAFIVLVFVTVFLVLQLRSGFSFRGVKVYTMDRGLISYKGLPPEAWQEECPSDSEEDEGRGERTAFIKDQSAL
Sequence,furin cleavage Z-score (7.5 min),furin cleavage Z-score (15 min),furin cleavage Z-score (30 min)
CAVYCCSMSYAGNASASA [HC2009],-0.694 (inactive),-1.09 (inactive),-1.22 (inactive)
CATTPCSGSQAGNASASA [HC1942],-0.135 (inactive),-0.54 (inactive),-2.05 (inactive)
CARHIRLVLKAGNASASA [FS-2937],-1.39 (inactive),-0.583 (inactive),-0.338 (inactive)
CARHIRRRRDAGNASASA [FS-1158],10.5 (active),10.7 (active),6.88 (active)
CALTRRMRRDAGNASASA [FS-177],14 (active),14.8 (active),9.72 (active)
CADRRRRRRDAGNASASA [FS-647],7.06 (active),7.21 (active),4.92 (active)
CAFQRRMAGMAGNASASA [FS-1671],-0.225 (inactive),-0.266 (inactive),0.306 (inactive)
CASRMREDRDAGNASASA [FS-871],-0.996 (inactive),-0.456 (inactive),1.09
CAFQRRRRRDAGNASASA [FS-906],11.2 (active),12 (active),8.45 (active)
CAMCTTPCSGAGNASASA [HC1946],0.117 (inactive),1.58,0.427 (inactive)
CAEVPCHRVSAGNASASA [HC2390],2.12,0.773 (inactive),2
CAEPTTPCSGAGNASASA [HC1979],-1.55 (inactive),-0.645 (inactive),-0.627 (inactive)
CAWTTQGCNCAGNASASA [HC310],0.795 (inactive),-2.96 (inactive),-0.152 (inactive)
CAWEMEECSQAGNASASA [HC1788],1.14,0.864 (inactive),-0.48 (inactive)
CATRGERCDLAGNASASA [HC484],-0.0552 (inactive),1.25,1.03
CAEHVVCCSMAGNASASA [HC2135],0.471 (inactive),-0.688 (inactive),1.47
CAVVCCSMSTAGNASASA [HC2098],0.887 (inactive),-0.156 (inactive),0.445 (inactive)
CAYGCRRRRDAGNASASA [FS-737],9.65 (active),10.6 (active),8.47 (active)
CALAFRRRRDAGNASASA [FS-346],7.62 (active),8.27 (active),6.14 (active)
CATTDRRRRDAGNASASA [FS-101],9.9 (active),8.9 (active),5.67 (active)
CAGRPRRRRDAGNASASA [FS-432],11.8 (active),13.5 (active),9.18 (active)
CAWAHNGLRDAGNASASA [HC640],0.594 (inactive),0.97 (inactive),-0.0784 (inactive)
CAGRPRSRKIAGNASASA [FS-657],-0.514 (inactive),-1.38 (inactive),0.291 (inactive)

Sequence,furin cleavage Z-score (7.5 min),furin cleavage Z-score (15 min),furin cleavage Z-score (30 min)
CAEVPCHRPCAGNASASA [HC2420],0.0318 (inactive),0.651 (inactive),0.47 (inactive)
CAIMFAPTLWAGNASASA [HC1577],-1.61 (inactive),-2.05 (inactive),0.617 (inactive)
CASPVFTDNSAGNASASA [HC764],-0.427 (inactive),0.197 (inactive),-1.76 (inactive)
CAAWDMMMNWAGNASASA [HC320],1.05,0.73 (inactive),-0.468 (inactive)
CAPEECSQHLAGNASASA [HC1679],1.99,1.43,0.965 (inactive)
CAGEIPFYGKAGNASASA [HC846],1.57,-1.54 (inactive),-0.341 (inactive)
CAIEANLLWRAGNASASA [HC1274],0.45 (inactive),0.419 (inactive),0.862 (inactive)
CAAKARGPRSAGNASASA [FS-745],11 (active),9.83 (active),7.42 (active)
CAVGKRQPRSAGNASASA [FS-1176],10.8 (active),10.9 (active),8.62 (active)
CAREYRGQRSAGNASASA [FS-705],-0.292 (inactive),2.01,0.594 (inactive)
CARAERGPRSAGNASASA [FS-1058],3.99 (active),4.52 (active),4.09 (active)
CASASRGPRSAGNASASA [FS-1078],4.05 (active),4.67 (active),4.87 (active)
CAATPPGSVTAGNASASA [HC835],-1.05 (inactive),-0.0418 (inactive),-0.602 (inactive)
CAFVGAGLAGAGNASASA [HC1075],-0.934 (inactive),-0.739 (inactive),-0.847 (inactive)
CAVVCCSFSYAGNASASA [HC2047],0.639 (inactive),-0.617 (inactive),-0.397 (inactive)
CATKLLLAVFAGNASASA [HC605],1.92,3.24,0.635 (inactive)
CASTPCSAHMAGNASASA [HC2566],-0.903 (inactive),0.0563 (inactive),1.83
CAAMTPTVATAGNASASA [HC281],0.668 (inactive),1.6,-0.149 (inactive)
CAERHRQTRSAGNASASA [FS-763],6.53 (active),6.61 (active),4.64 (active)
CATHSIKKRSAGNASASA [FS-1574],8.84 (active),7.91 (active),7.4 (active)
CAQTSRSNRFAGNASASA [FS-852],0.217 (inactive),-0.984 (inactive),0.464 (inactive)
CAQTSRNTRSAGNASASA [FS-184],9.04 (active),11.5 (active),9.02 (active)
CASASHKKRSAGNASASA [FS-867],3,2.31,3.6 (active)

# Source: the supplement of paper PMC3545927
